# High-throughput results as filed in PubChem BioAssay.
# rRNA inh HTS: reduced GFP signal of wild-type E. coli, primary screen, bacterial rRNA inhibitor project, GFP/RFP fluorescence, OD600, single point | E. coli WT GFP vs humanized-ribosome RFP mutants, 24 h; active compounds read low; DMSO median 0, no signal -100 | GFP signal change (wild-type ribosome), % (test concentration not listed) | 350,000 tested, 1.6% active;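 active = significant combined selectivity score with lowered wild-type GFP, culture density cut under 30%, mutant RFP and density less affected; inactive = any of these conditions unmet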
# ADAM10 inh: human ADAM10 inhibitors, primary screen, biochemical, QFRET, HTS. inhibition, % at 7 µM. Disintegrin and metalloproteinase domain-containing protein 10 (Homo sapiens), O14672. 370,000 tested, 0.62% active. AID 720582, 2013. recombinant ADAM10, EDANS/DABCYL FRET peptide cleavage, 3 h;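 active = inhibition above a per-campaign cutoff equal to the mean of compounds falling between control-based bounds plus 3 SD, cut at about 20% in these data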;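 also: 0% = DMSO wells while the 100% control is not disclosed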
# Target sequence (O14672 214-748 limits assumed): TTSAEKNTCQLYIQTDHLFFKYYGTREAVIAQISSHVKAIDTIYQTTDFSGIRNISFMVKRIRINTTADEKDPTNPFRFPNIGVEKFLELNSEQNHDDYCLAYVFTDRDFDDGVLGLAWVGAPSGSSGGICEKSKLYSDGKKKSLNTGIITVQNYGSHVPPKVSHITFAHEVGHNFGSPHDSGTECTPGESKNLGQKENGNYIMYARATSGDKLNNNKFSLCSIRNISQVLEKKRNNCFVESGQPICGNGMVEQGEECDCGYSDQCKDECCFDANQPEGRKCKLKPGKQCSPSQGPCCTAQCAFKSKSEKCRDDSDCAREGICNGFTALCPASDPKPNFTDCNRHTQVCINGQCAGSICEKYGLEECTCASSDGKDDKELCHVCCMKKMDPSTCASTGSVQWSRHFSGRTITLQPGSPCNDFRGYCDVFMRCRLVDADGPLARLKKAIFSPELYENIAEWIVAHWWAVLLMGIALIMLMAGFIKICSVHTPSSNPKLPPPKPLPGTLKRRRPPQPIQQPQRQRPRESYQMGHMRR
# proKLK7 act: proKLK7 zymogen activators, primary screen, biochemical, fluorescence intensity; 370,000 tested, 0.9% active; Kallikrein-7 (Homo sapiens), P49862; activation, % at 7 µM; purified proKLK7, EDANS-DABCYL substrate fluorescence; 100% is mature enzyme control, 0% vehicle;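 active = activation above the mean of all tested compounds plus 3 SD, computed per campaign excluding outliers beyond control limits, cut at about 13% in these data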
# FGF22 binding: binders of human FGF22 protein, primary screen, FGF22 synaptogenesis inhibitor project, biophysical, thermal shift, single point; recombinant FGF22 thermal shift, SYPRO orange fluorescence; percent of sucrose octasulfate shift, DMSO zero; activity (Tm shift, normalised), % at 9.99 µM; 340,000 tested, 1.5% active; AID 651658, 2012;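 active = mean Tm shift, scaled 0 neutral to 100 positive control, at about 1.3% or above, every replicate too, limit read from the data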
# Target sequence (Q9HCT0 whole entry, looked up): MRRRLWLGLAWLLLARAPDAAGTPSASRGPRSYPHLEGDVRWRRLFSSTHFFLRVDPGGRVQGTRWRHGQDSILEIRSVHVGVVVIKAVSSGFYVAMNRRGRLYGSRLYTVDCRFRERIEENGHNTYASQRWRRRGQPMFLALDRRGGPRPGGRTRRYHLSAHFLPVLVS
# ADAM17 inh: ADAM17 inhibitors, primary screen, biochemical, QFRET; Disintegrin and metalloproteinase domain-containing protein 17 (Homo sapiens), P78536; 370,000 tested, 0.83% active; inhibition, % at 6.95 µM; recombinant ADAM17, EDANS/DABCYL FRET peptide cleavage;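 active = inhibition above the mean of compounds lying between control limits plus 3 SD, set per campaign, cut at about 8.5% in these data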;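 also: 0% = DMSO-only wells as the low control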
# KLK7 act conf: proKLK7 zymogen activators, confirmation, biochemical, fluorescence intensity, triplicate; shares compounds with proKLK7 act; purified proKLK7, EDANS-DABCYL substrate fluorescence; scaled: vehicle 0, mature enzyme 100; activation, % at 7 µM; 3,200 tested, 68% active;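 active = activation, as change over the incubation, above the mean of all tested compounds plus 3 SD, cut at about 13% in these data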
# EDANS-DABCYL int: EDANS-DABCYL substrate optical interference, artefact control for kallikrein-7 zymogen activator project, biochemical, fluorescence intensity, high throughput; shares compounds with proKLK7 act; no enzyme, 4 h; solvent 0%, active enzyme control 100%; activation, % at 7 µM; 3,200 tested, 80% active; AID 686952, 2013;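 active = activation above the all-compound mean plus 3 SD, ignoring values outside control-based bounds, cut at about 4.8% in these data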;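 also: value is the 4 h activation minus the activation read at time zero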
# EDANS interf: EDANS fluorescence interference in dose response, no enzyme; shares compounds with proKLK7 act; EDANS-DABCYL peptide fluorescence interference; EC50, µM; 250 tested, 20% active; AID 720493;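 active = compounds that raise the fluorescence signal in this interference counterscreen, with EC50 at or below 10 µM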;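 also: intact quenched peptide substrate alone read at 355 nm excitation and 520 nm emission; signal is fluorescence gain from T0 to T4 after four hours at room temperature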
# An asterisk follows results filed as active; i = inactive; nt = not tested or not shown. Most compounds without a hit are left out; they make up all but 3.8% or so of the library.
SMILES,rRNA inh HTS,ADAM10 inh,proKLK7 act,FGF22 binding,ADAM17 inh,KLK7 act conf,EDANS-DABCYL int,others
CCN1C(=O)/C(=C2\SC(=S)N(CCCOC)C2=O)c2ccccc21,nt,-4.1,19.7*,nt,-6.6,0.6,1.0,
C[C@@H]1CCCCO[C@@H](CN(C)Cc2ccncc2)[C@@H](C)CN([C@@H](C)CO)C(=O)c2cc(NC(=O)Nc3ccccc3)ccc2O1,-2.9,nt,nt,0.4,nt,nt,nt,
O=C(NCc1cn(-c2ccccc2)nc1-c1ccccc1)c1cc([N+](=O)[O-])cc([N+](=O)[O-])c1,nt,9.4,0.1,nt,-1.7,nt,nt,
Cc1cccc(C)c1OCC(=O)Nc1oc(-c2ccccc2)c(-c2ccccc2)c1C#N,nt,-2.6,-0.2,nt,1.3,nt,nt,
CCCCC(=O)Nc1c(-c2ccc(OC)c(OC)c2)c(=O)c2ccccc2n1C,5.4,0.8,-0.4,-0.2,-1.0,nt,nt,
C[C@]12c3[nH]c4cc(-c5ccco5)ccc4c3CCN1C(=O)[C@@H](CC(=O)NCCN1CCOCC1)C[C@@H]2C(=O)N1CCCCC1,7.2,-371.2,134.3*,0.0,-95.3,62.6*,60.6*,
O=C(Nc1cccc(F)c1)N1CC(=O)N2[C@H](C1)[C@H](c1ccc(-c3ccccc3)cc1)[C@@H]2CO,-9.2,nt,nt,nt,nt,nt,nt,
COC(=O)CNC(=O)COC(=O)c1cc(Cl)cc(Cl)c1N,nt,i,14.6*,nt,i,52.7*,40.3*,EDANS interf=>69.5
O=C(Oc1ccc2ccc(=O)oc2c1)c1ccc([N+](=O)[O-])cc1,14.7,i,45.2*,0.2,i,592.6*,573.0*,
Cc1cccc(NC(=O)/C(C#N)=C/c2ccc(F)cc2)n1,-17.4,-30.8,0.8,-0.2,-10.4,nt,nt,
O=C1O[C@@H](c2ccc(O)cc2)Cc2cccc(O)c21,-4.5,-134.5,49.3*,0.0,-29.7,43.8*,51.9*,
CCCCNC(=O)C[C@@H]1C[C@@]2(C(=O)OCC)CCCC=C2N(Cc2ccc(Cl)cc2Cl)C1=O,-0.5,13.2,0.7,0.0,5.7,nt,nt,
CCc1c(C)c2cc(Cl)c(O)c(CN(C)C)c2oc1=O,-2.7,i,79.5*,-0.1,i,66.2*,67.0*,
C[C@]12c3[nH]c4ccccc4c3CCN1C(=O)C(CC(=O)NCc1cccc(C(F)(F)F)c1)C[C@@H]2C(=O)N1CCOCC1 (stereo partly specified),-3.9,4.4,0.3,-0.2,0.0,nt,nt,
Cc1cc(N2CCN(C)CC2)nc2ccc(NC(=S)N3CCN(c4ccc(Cl)cc4)CC3)cc12,3.5,-435.2,15.0*,0.0,-188.9,1.8,3.0,
CO[C@H]1CN(C)C(=O)c2ccc(NC(=O)NC(C)C)cc2OC[C@@H](C)N(Cc2cncnc2)C[C@@H]1C,0.0,nt,nt,nt,nt,nt,nt,
CN1CCN(Cc2c(O)ccc3cc(Br)ccc23)CC1,-27.8,-5.8,-0.6,0.3,-4.5,nt,nt,
C[C@@H]1CN([C@@H](C)CO)C(=O)c2cc(NS(=O)(=O)c3cccs3)ccc2O[C@@H]1CN(C)S(=O)(=O)c1cn(C)cn1,4.2,nt,nt,-0.2,nt,nt,nt,
CC(=O)N1[C@@H](CO)[C@@H]2c3ccccc3N(S(=O)(=O)c3cccc(C)c3)C[C@@H]21,2.7,nt,nt,-0.2,nt,nt,nt,
O=C([C@H]1[C@H](CO)[C@H]2Cn3c(ccc(-c4cccnc4)c3=O)[C@@H]1N2CCC(F)(F)F)N1CCCCC1,1.1,nt,nt,0.0,nt,nt,nt,
CCC(NC(=O)CCc1c(C)c2cc3c(C)c(C)oc3cc2oc1=O)C(=O)N[C@@H](Cc1ccccc1)C(=O)O (stereo partly specified),-13.2,-298.6,14.0*,0.2,-72.4,13.3*,8.7*,EDANS interf=>69.5
C[C@H]1CN([C@@H](C)CO)C(=O)c2cc(C3=CCCCC3)cnc2O[C@@H]1CN(C)C(=O)Cc1ccncc1,-2.4,nt,nt,nt,nt,nt,nt,
CCC1=C(CC2NCCc3ccccc32)CC2c3cc(OC)c(OC)cc3CCN2C1 (stereo unspecified),15.9,-125.2,18.8*,0.2,-35.9,1.7,2.0,
Cc1ccc2nc(-c3ccc(NC(=O)CSc4nnc(-c5ccccc5)n4Cc4ccco4)cc3)sc2c1,nt,-185.7,127.7*,nt,-57.1,297.2*,333.1*,
COc1ccccc1-c1coc2c(CN3CCCC(C)C3)c(O)ccc2c1=O (stereo unspecified),3.5,i,40.0*,-0.1,i,65.1*,61.8*,
SMILES,rRNA inh HTS,ADAM10 inh,proKLK7 act,FGF22 binding,ADAM17 inh,KLK7 act conf,EDANS-DABCYL int,others
CC(O)(c1ccccc1)c1nc(-c2ccc(F)c(Cl)c2)cs1 (stereo unspecified),-60.2,15.3,0.2,0.0,3.1,nt,nt,
Cc1cc(N2CCOCC2)nc2ccc(NC(=S)N3CCCCC3C)cc12 (stereo unspecified),-9.7,i,20.8*,0.9,-347.9,12.5,14.9*,
Cc1oc2c(CN3CCCC(C)C3)c(O)ccc2c(=O)c1-c1ccccc1 (stereo unspecified),10.2,i,32.9*,-0.1,-438.0,23.3*,23.1*,
C[C@H](CO)N1C[C@H](C)[C@@H](CN(C)Cc2cncnc2)Oc2cc(C#C[C@@H](C)O)ccc2S1(=O)=O,4.4,nt,nt,0.2,nt,nt,nt,
Cc1noc(C)c1NC(=O)Nc1ccc2c(c1)C(=O)N([C@H](C)CO)C[C@H](C)[C@H](CN(C)CC1CCCCC1)OCCCC[C@H](C)O2,2.9,nt,nt,0.2,nt,nt,nt,
CC(=O)C1=C(C)NC(SCC(N)=O)=C(C#N)C1c1sccc1C (stereo unspecified),-18.4,-7.8,0.1,0.0,-8.0,nt,nt,
O=C(Nc1ccc(S(=O)(=O)N2CCCC2)cc1)Nc1ccc(F)cc1F,-14.6,6.6,0.1,-0.2,0.8,nt,nt,
CCOc1ccc(/C=C/C(=O)N(C)CC(=O)Nc2cccc(F)c2)cc1OCC,8.3,-73.4,105.9*,-0.2,-20.4,-9.9,-10.1,
CCOC(=O)c1cc2c(c(-c3cccc(C#CCN(C)C)c3)n1)[C@@H](CCO)N(S(=O)C(C)(C)C)C2 (stereo partly specified),0.2,nt,nt,0.4,nt,nt,nt,
CCCCc1cc(=O)oc2c(CN3CCCC3)c(O)ccc12,nt,i,77*,nt,i,65*,74*,
Cc1nc2ccc(-c3nc4cc(N)ccc4o3)cc2[nH]1,nt,-385.0,28.0*,nt,-92.9,45.9*,49.2*,
CC(=O)Oc1ccc2ccc(=O)oc2c1,nt,i,357.0*,-0.1,i,602.4*,608.8*,
O=C(Oc1ccc2ccc(=O)oc2c1)c1cccs1,nt,i,580.8*,-0.2,i,788.9*,771.1*,
FC(F)(F)c1cc(-c2cccs2)nc2ncnn12,16.2,i,19.2*,0.0,i,66.9*,65.5*,
